Screening data (PubChem BioAssay)
A selection follows.
nsP2pro primary – Primary qHTS for inhibitors of NSP2Pro chikungunya virus (CHIKV); 1.1% of 31,000 active; FRET peptide cleavage, nsP2pro, fluorescence 1 h; Potency, µM (titrated, usually from 24.9 µM), for the others: at the highest dose activity change, negative = inhibition, hits mostly inhibitors; Polyprotein P1234 (Chikungunya virus (strain S27-African prototype)), Q8JUX6; note: nearly all actives have a fitted effect of over 60% in size
Target sequence (Q8JUX6 whole entry, looked up): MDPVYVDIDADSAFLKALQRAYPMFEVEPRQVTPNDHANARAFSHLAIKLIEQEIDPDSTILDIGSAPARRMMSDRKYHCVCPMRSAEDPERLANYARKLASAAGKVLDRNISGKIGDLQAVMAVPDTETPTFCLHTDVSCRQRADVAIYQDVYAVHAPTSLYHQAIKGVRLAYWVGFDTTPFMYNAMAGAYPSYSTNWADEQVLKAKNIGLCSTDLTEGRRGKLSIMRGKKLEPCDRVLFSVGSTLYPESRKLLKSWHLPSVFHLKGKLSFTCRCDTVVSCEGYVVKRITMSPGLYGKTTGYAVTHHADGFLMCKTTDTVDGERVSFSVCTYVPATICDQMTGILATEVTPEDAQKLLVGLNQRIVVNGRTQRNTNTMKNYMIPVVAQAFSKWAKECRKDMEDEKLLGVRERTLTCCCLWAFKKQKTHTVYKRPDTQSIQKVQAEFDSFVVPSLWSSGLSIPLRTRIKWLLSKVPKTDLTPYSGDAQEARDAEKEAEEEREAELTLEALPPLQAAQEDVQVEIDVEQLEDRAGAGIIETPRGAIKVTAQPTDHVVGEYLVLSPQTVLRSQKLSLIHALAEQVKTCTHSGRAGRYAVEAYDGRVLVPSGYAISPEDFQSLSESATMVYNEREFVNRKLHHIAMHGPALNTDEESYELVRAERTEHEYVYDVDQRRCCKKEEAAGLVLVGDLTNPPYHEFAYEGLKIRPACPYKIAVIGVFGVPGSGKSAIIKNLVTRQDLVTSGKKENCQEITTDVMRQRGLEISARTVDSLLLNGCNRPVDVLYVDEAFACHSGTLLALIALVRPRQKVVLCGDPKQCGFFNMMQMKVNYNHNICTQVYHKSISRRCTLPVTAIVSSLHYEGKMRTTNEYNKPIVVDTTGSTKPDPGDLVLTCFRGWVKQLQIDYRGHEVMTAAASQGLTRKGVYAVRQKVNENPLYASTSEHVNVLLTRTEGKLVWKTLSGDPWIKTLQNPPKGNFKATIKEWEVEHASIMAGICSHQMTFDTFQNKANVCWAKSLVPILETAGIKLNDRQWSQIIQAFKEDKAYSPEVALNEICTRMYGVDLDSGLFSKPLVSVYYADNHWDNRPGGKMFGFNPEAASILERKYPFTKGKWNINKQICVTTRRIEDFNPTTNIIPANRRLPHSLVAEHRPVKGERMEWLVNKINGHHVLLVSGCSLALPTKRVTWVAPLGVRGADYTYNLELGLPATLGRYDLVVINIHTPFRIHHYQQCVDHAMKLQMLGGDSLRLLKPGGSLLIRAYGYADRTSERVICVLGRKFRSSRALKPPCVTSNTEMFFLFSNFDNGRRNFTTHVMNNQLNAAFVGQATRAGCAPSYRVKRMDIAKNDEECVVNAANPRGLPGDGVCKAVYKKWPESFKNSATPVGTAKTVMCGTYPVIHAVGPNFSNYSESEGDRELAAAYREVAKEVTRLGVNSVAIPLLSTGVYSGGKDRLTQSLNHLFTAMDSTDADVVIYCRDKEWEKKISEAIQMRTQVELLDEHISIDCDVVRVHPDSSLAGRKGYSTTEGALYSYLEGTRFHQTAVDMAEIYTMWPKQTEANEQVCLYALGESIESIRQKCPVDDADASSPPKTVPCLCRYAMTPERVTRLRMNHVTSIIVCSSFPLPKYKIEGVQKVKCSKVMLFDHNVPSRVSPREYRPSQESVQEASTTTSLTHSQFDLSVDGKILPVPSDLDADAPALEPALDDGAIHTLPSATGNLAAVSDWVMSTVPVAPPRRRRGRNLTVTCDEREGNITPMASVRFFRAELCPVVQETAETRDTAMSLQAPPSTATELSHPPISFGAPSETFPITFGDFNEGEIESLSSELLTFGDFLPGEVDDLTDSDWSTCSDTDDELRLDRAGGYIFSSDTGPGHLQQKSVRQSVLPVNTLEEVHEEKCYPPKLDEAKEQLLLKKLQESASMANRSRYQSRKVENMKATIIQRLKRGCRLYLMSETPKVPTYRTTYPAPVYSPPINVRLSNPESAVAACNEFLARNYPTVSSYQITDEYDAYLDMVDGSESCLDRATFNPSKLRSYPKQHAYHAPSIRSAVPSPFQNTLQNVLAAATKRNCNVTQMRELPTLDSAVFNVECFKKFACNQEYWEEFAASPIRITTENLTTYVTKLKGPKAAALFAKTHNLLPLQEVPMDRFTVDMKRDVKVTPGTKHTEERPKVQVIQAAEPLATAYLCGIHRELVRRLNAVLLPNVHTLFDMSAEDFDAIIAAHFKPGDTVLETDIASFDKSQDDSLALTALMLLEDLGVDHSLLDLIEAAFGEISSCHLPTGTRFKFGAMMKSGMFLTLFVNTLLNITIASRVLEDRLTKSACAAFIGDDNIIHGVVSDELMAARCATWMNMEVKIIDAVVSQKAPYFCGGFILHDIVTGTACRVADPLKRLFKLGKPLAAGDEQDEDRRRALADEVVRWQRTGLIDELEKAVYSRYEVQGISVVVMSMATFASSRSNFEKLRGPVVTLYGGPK
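Enzyme 150 nM, substrate 2.5 uM (both final); Tris-HCl 10 mM pH 8.0 + 0.01% Tween 20; cpd up to 25 uM, 7 pts; 15 min preinc., 1 h RT; fluorescence ex 525/em 598.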
CHIKV nsP2 cell – Secondary cell base assay for inhibitors of NSP2Pro Chikungunya virus (CHIKV). cell-based CHIKV nsP2 protease reporter assay. Potency, µM (doses to about 51.1 µM), inactives show at the highest dose activity change, negative = inhibition, most hits filed as inhibitors. 10% of 450 active. shares compounds with nsP2pro primary; note: nearly all actives have a fitted effect of over 70% in size
NSP2 full ctr – Selectivity profile for inhibitors of NSP2Pro chikungunya virus (CHIKV): Full length NSP2 enzyme counterscreen (CHIKV-NSP2); Potency, µM (highest dose often 50.7 µM), without a hit: at the highest dose activity change, negative = inhibition, most hits filed as inhibitors; Full-length CHIKV NSP2 protease enzymatic counterscreen; 39% of 410 active; shares compounds with nsP2pro primary; note: nearly all actives have a fitted effect of over 65% in size
Furin counter – Selectivity profile for inhibitors of NSP2Pro chikungunya virus (CHIKV): Human furin counterscreen | shares compounds with nsP2pro primary | Recombinant human furin enzymatic counterscreen, fluorogenic substrate | Potency, µM (highest dose often 50.6 µM), for the others: top-dose activity change, negative = inhibition, hits mostly inhibitors | 6% of 410 active | AID 1964102, 2024
nsP2 NS23 pep – Selectivity profile for inhibitors of NSP2Pro chikungunya virus (CHIKV): Endogenous NS2/3 peptide Counterscreen; 34% of 410 active; AID 1964103, 2024; shares compounds with nsP2pro primary; Purified CHIKV nsP2 protease, endogenous NS2/3 peptide cleavage; Potency, µM (highest dose often 51 µM), for inactives: top-dose activity change, negative = inhibition, actives largely listed as inhibitors; note: nearly all actives have a fitted effect of over 55% in size
Papain counter – Selectivity profile for inhibitors of NSP2Pro chikungunya virus (CHIKV): Papain Counterscreen. shares compounds with nsP2pro primary. purified papain protease activity, enzymatic inhibition. Potency, µM (highest dose often 51 µM), for the others: at the highest dose activity change, negative = inhibition, usual class: inhibitors. 5% of 410 active. AID 1964104, 2024
nsP2pro confirm – Confirmatory qHTS for inhibitors of NSP2Pro chikungunya virus (CHIKV); shares compounds with nsP2pro primary; CHIKV nsP2 protease enzymatic activity, qHTS; Potency, µM (series often up to 25.5 µM), without a hit: at the top dose activity change, negative = inhibition, actives largely listed as inhibitors; 43% of 410 active; AID 1964105, 2024; note: nearly all actives have a fitted effect of over 75% in size
HCV NS3 counter – Selectivity profile for inhibitors of NSP2Pro chikungunya virus (CHIKV): NS34A-HCV Counterscreen | HCV NS3/4A protease biochemical counterscreen | Potency, µM (doses to about 50.9 µM), actives largely listed as inhibitors | shares compounds with nsP2pro primary | 20% of 410 active; note: nearly all actives have a fitted effect of over 55% in size
Numbers without * were called inactive; i = inactive; ? = inconclusive; [ ] = remark or other dose. Calls come from the whole dose curve. % is set by controls: 0 for no effect and ±100 for the full control effect; potency is the fitted concentration of half-maximal effect.

SMILES	nsP2pro primary	others
O=C(NC1CCCc2c1cnn2-c1ccc(F)cc1F)c1ccncc1 (stereo unspecified)	-10%
CNC(=O)C1C(=O)NCC12CCN(C(=O)c1ccc(C(C)(C)C)cc1)CC2 (stereo unspecified)	-20%
C[C@]12CC[C@H]3[C@@H]([C@H](O)CC4=CC(=O)CC[C@@]43C)[C@@H]1CC[C@@H]2O	3%
Oc1ccc([C@H]2COc3cc(O)ccc3C2)cc1	-7%
CCCCN(C)C(=O)c1c(C)sc2ccn(CCC)c(=O)c12	-17%
COc1cccc(-c2nnnn2[C@H]2CO[C@H]3[C@@H]2OC[C@@H]3NC(=O)c2ccccc2)c1	-2%[39.2 µM]
O=C(CC1C(=O)OCCN1Cc1ccccc1)Nc1cccc(C(F)(F)F)c1 (stereo unspecified)	-16%
Cc1nn(C)c2c1C(c1ccccc1F)=NCC(=O)N2C	-3%
NCCNc1ccc(NCCN)c2c1C(=O)c1ccncc1C2=O	40%
COc1ccc(-c2ccc3cc(C(=O)O)ccc3c2)cc1C12CC3CC(CC(C3)C1)C2	-21%
CC(C)C[C@H]1C(=O)N2CCC[C@H]2[C@]2(O)O[C@](NC(=O)[C@@H]3C[C@@H]4c5cccc6[nH]cc(c56)C[C@H]4N(C)C3)(C(C)C)C(=O)N12	-12%
Cc1ccnc(NC(=S)N2CCN(c3ccc(Cl)cc3Cl)CC2)c1	i
COc1ccc(NC(=S)N2CCN(c3cccc(C(F)(F)F)c3)CC2)nc1	-13%
